# Experimental data reported in PubChem BioAssay (Tox21).
# A number with no mark means an inactive call. Activity calls are given as the source filed them. The call rests on the fitted dose curve.
# Molecular target: Acetylcholinesterase (Homo sapiens) (UniProt P22303)
# Experiment: Acetylcholinesterase (AChE) small molecule antagonists: enzyme-based qHTS assay (AID 1347397); further: nearly all actives have a fitted effect of over 55% in size
# Conditions: Potency: AChE enzyme activity inhibition; outcome: AChE enzyme activity inhibition; series mostly up to 115 µM; activity change, negative = inhibition: at the top concentration
# Source text: National Center for Advancing Translational Sciences [NCATS]
# Division of Preclinical Innovation [DPI]
# U.S. Environmental Protection Agency [EPA]
# National Institutes of Environmental Health Sciences [NIEHS]
# National Toxicology Program [NTP]
# U.S. Food and Drug Administration [FDA]
# Acetylcholinesterase (AChE) is the primary cholinesterase in the body that hydrolyzes a key neurotransmitter, acetylcholine. Inhibition of AChE activity can lead to neurotoxicity. The known inhibitors include organophosphorous pesticides (OP), chemical warfare agents, drugs, and various phytochemicals.
# An enzyme-based assay with the recombinant human AChE and Amplite Colormetric acetylcholinesterase assay kit (AAT Bioquest, Sunnyvale, CA) was used to evaluate the chemicals in the Tox21 10K library that inhibit AChE activity. The assay uses 5, 5-dithiobis-(2-nitrobenzoic acid) (DTNB) to quantify the thiocholine produced from the hydrolysis of acetylthiocholine by AChE.
# Tox21 Assay Protocol Summary:
# For the enzyme-based AChE assay, recombinant human AChE (50 mU/mL) in 4 uL/well was dispensed into black, clear-bottom 1536-well plates using a Multidrop Combi dispenser (Thermo Scientific, MA). Then, 23 nL of compound or DMSO (vehicle control) was transferred into the assay plates by a Pintool Station (Wako Automation, CA). The plates were incubated for 30 min at room temperature, followed by the addition of 4 uL of colorimetric detection cocktail solution (DTNB, acetylthiocholine) into each well using a Flying Reagent Dispenser (Beckman Coulter, CA) and then 10 min incubation at room temperature.
# On the % scale 0 is the no-effect control and ±100 the full control effect; potency means the concentration at half of the fitted maximal effect.
# Acetylcholinesterase (Homo sapiens), sequence (P22303 whole entry, looked up): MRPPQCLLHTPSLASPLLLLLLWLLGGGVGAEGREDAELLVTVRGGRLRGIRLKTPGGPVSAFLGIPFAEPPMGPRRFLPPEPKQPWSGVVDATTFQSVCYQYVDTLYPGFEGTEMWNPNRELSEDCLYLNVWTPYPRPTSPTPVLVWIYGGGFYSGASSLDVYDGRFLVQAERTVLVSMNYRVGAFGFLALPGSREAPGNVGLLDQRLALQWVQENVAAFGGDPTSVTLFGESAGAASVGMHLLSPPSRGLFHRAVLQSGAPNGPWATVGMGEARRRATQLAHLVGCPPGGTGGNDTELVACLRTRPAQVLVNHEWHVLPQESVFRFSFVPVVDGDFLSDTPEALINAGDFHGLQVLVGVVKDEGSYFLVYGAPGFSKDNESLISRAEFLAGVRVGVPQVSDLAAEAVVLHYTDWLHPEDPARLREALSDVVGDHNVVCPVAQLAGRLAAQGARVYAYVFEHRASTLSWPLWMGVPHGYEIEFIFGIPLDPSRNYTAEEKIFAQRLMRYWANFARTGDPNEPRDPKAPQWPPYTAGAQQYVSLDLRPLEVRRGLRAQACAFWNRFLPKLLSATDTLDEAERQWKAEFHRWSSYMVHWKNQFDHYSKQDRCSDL
SMILES,Potency,"activity change, negative = inhibition"
CCCCCCCO,inactive,
CCc1ccc(CC)cc1,,0.0674%
c1ccc(OCCOc2ccccc2)cc1,inactive,
CCC1(C)CC(=O)NC1=O (stereo not given),,0.406% [at 53 µM]
Cc1cnc(NC(=O)C2=C(O)c3ccccc3S(=O)(=O)N2C)s1,inactive,
OCCO,inactive,
O=C(O)Cc1ccc2c(c1)C(=O)c1ccccc1CO2,,-0.135% [at 53 µM]
C=CC(=O)OCCOCCOC(=O)C=C,,0.545%
CCOc1cc([N+](=O)[O-])c(OCC)cc1N1CCOCC1,,2.84%
CC(=O)OC1CCCCC1,,1.63%
CCc1nn(C2CCCCC2)c2cc(C3(C#N)CCC(C(=O)O)CC3)ccc12 (stereo not given),,1.12%
O=C(CCN1CCN(CCO)CC1)N1c2ccccc2Sc2ccc(C(F)(F)F)cc21,,0.787% [at 53 µM]
CC(=O)C1(C)CC2=C(CCCC2(C)C)CC1C (stereo not given),inactive,
CC(C)CCCCCCc1ccc(OCCOCCO)cc1,,2.2%
c1ccc2sc(SSc3nc4ccccc4s3)nc2c1,,0.97% [at 23.6 µM]
COc1ccc(N)c(OC)c1,inactive,
CC(C)S,,1.07%
O=[N+]([O-])c1cccc(C(F)(F)F)c1,,0.143%
CN(C)CCCCl,,1.36%
O=C1c2ccccc2C(=O)C1c1ccc2ccccc2n1,,0.37% [at 53 µM]

SMILES,Potency,"activity change, negative = inhibition"
CCCCCCCCCCCCCCO,inactive,
CCCCC(CC)CN=C(N)NC(N)=NCCCCCCN=C(N)NC(N)=NCC(CC)CCCC (stereo not given),17.4 µM (active),
CCCCCCCCCCCCc1ccccc1,inactive,
CCC(C)c1cc([N+](=O)[O-])cc([N+](=O)[O-])c1OC(=O)OC(C)C (stereo not given),,-0.731%
CC(C)N(c1ccccc1)C(C)C,,-0.741%
CCCCN(CCN(CCCC)C(=O)N1CCOCC1)C(=O)N1CCOCC1,,2.03% [at 53 µM]
CO[Si](CCCNCCNCCN)(OC)OC,,-1.09%
CCCCCCCCSCCO,,2.54%
Cc1ccc([N+](=O)[O-])cc1S(=O)(=O)O,inactive,
C1=CCCC1,,-0.273%
Cc1cccc(O)c1C,inactive,
C=CC(C)(C)C,inactive,
C1CN(CCOCCN2CCOCC2)CCO1,,-0.494%
ClCCCl,,1.34%
Cc1ccc2c(c1)C(=O)OC2=O,inactive,
CC(C)(C)c1ccc(C(=O)CCCCl)cc1,,1.48% [at 53 µM]
Cc1cc2nc3ccc(=[N+](C)C)cc-3sc2cc1N,4.9 µM (active),
CC(=O)OC(C)OC(=O)C(C)c1ccc(-c2ccccc2)c(F)c1 (stereo not given),,0.371% [at 53 µM]
CCCCCC(CO)CCC (stereo not given),,0.139%
O=[N+]([O-])c1cc(C(F)(F)F)ccc1Cl,inactive,
